Results reported in PubChem BioAssay (NCI).
The panel holds about 79,000 compounds, 15% with a hit somewhere; the sample as a whole holds those more often. Activity calls are given as the source filed them. No stated cut-off is given here; in the data, active means growth inhibition above about 70%; inactive means the rest.

Assays:
[1] = NCI Yeast Anticancer Drug Screen. Data for the wt1 strain (AID 149);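 further: 0% = growth of vehicle-treated wt1 cultures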; details: S. cerevisiae wt1 strain (SPY 50644) growth inhibition, stronger effect = higher value
Method in brief: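 Using yeast strain wt1, compound-induced growth inhibition was determined against vehicle-treated cultures.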

[2] = NCI Yeast Anticancer Drug Screen. Data for the rad50EPP+ strain (AID 151);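 further: 0% = growth of vehicle-treated control cultures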; details: S. cerevisiae rad50 mutant strain, stronger effect = higher value
Method in brief: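 Exposing the rad50EPP+ strain to each compound, growth was compared with vehicle-only cultures to give inhibition.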

[3] = NCI Yeast Anticancer Drug Screen. Data for the mgt1 strain (AID 153); details: S. cerevisiae mgt1 mutant growth inhibition, stronger effect = higher value
Method in brief: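 Genetically defined yeast (mgt1) treated with compound; inhibition of growth expressed against vehicle-treated controls.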

[4] = NCI Yeast Anticancer Drug Screen. Data for the rad50 strain (AID 155);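 further: 0% = growth of vehicle-only cultures of the same strain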; details: S. cerevisiae rad50 strain growth inhibition, stronger effect = higher value
Method in brief: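 Relative growth inhibition (compound vs vehicle) was measured in yeast with a defined repair-gene alteration.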

[5] = NCI Yeast Anticancer Drug Screen. Data for the mec2-1 strain (AID 157); details: S. cerevisiae mec2-1 strain, stronger effect = higher value
Method in brief: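 Readout is yeast growth inhibition, normalised to vehicle-treated controls, in the mec2-1 strain exposed to compound.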

[6] = NCI Yeast Anticancer Drug Screen. Data for the rad14 strain (AID 159);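 further: 0% = growth of vehicle-treated control cultures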; details: S. cerevisiae rad14 strain growth inhibition, stronger effect = higher value
Method in brief: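 Screen for anticancer potential: a yeast strain altered in DNA damage repair is grown with compound, and reduced growth is quantified against vehicle controls.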

[7] = NCI Yeast Anticancer Drug Screen. Data for the sgs1 mgt1 strain (AID 161);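 further: 0% = growth of cultures given vehicle only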; details: S. cerevisiae sgs1 mgt1 strain, stronger effect = higher value
Method in brief: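 Compounds are added to genetically altered yeast, and growth is compared with cultures given vehicle alone to give percent inhibition.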

[8] = NCI Yeast Anticancer Drug Screen. Data for the CLN2oe strain (AID 163);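 further: 0% = growth of vehicle-only control cultures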; details: S. cerevisiae CLN2oe strain, stronger effect = higher value
Method in brief: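 Values reflect how much compound exposure reduced yeast growth, referenced to vehicle-exposed cells. Assay organism is a strain with a defined genetic change affecting cell-cycle control.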

[9] = NCI Yeast Anticancer Drug Screen. Data for the cln2 rad14 strain (AID 165);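 further: 0% = growth equal to vehicle treated cultures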; details: S. cerevisiae cln2 rad14 strain, stronger effect = higher value
Method in brief: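 Relative to vehicle controls, growth inhibition of compound-treated cln2 rad14 yeast was recorded.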

[10] = NCI Yeast Anticancer Drug Screen. Data for the bub3 strain (AID 167); details: S. cerevisiae bub3 mutant strain, stronger effect = higher value
Method in brief: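 Screening used yeast with an engineered genetic alteration affecting cell cycle control. Compound-exposed cultures were compared with vehicle cultures, and reduced growth was taken as inhibition.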

[11] = NCI Yeast Anticancer Drug Screen. Data for the wt2 strain (AID 169);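 further: 0% = growth of vehicle-treated yeast cultures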; details: S. cerevisiae wt2 strain growth inhibition, stronger effect = higher value
Method in brief: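 Values express reduction in yeast growth under compound treatment, referenced to vehicle-treated cells.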

[12] = NCI Yeast Anticancer Drug Screen. Data for the mlh1 strain (AID 171);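 further: 0% = growth of vehicle-treated control cultures of the same strain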; details: S. cerevisiae mlh1 strain growth inhibition, stronger effect = higher value
Method in brief: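 Steps: expose the defined-mutant yeast strain to compound; expose a parallel culture to vehicle; measure growth; express compound effect as inhibition relative to the vehicle culture.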

[13] = NCI Yeast Anticancer Drug Screen. Data for the sgs1 strain (AID 173);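 further: 0% = growth of vehicle-only control cultures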; details: S. cerevisiae sgs1 mutant, stronger effect = higher value
Method in brief: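 Treat defined-mutant yeast with compound; measure growth; calculate inhibition relative to vehicle-treated cells.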

[14] = NCI Yeast Anticancer Drug Screen. Data for the mlh1 rad18 strain (AID 175); details: S. cerevisiae mlh1 rad18 strain growth inhibition, stronger effect = higher value
Method in brief: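 Test agents were incubated with a yeast strain of defined genotype (DNA damage repair defect). Inhibition of growth was derived by comparison with vehicle-exposed cultures.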

[15] = NCI Yeast Anticancer Drug Screen. Data for the rad18 strain (AID 177); details: S. cerevisiae rad18 mutant growth inhibition, stronger effect = higher value
Method in brief: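 A genetically defined yeast mutant impaired in DNA damage repair was treated with test compounds, then its growth was measured against cultures receiving vehicle alone.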

[16] = at 5.0 µM (retest, dose inferred, filed as 0.5)
[17] = at 50.0 µM (retest, dose inferred, filed as 5.0)

Measured: growth inhibition

N=C(N)c1ccc(N=Nc2c(O)ccc3c2[nH]c2ccccc23)cc1
active: [1]; at 33.0 µM 95% | [1]; at 100.0 µM 97% | [2]; at 33.0 µM 87% | [2]; at 100.0 µM 95% | [3]; at 33.0 µM 95% | [3]; at 100.0 µM 95% | [4]; at 11.0 µM 91% | [4]; at 33.0 µM 95% | [4]; [17] 98% | [4]; at 50.0 µM 97.8% | [4]; at 100.0 µM 95% | [5]; at 33.0 µM 95% | [5]; [17] 96% | [5]; at 50.0 µM 98.2% | [5]; at 100.0 µM 97% | [6]; at 11.0 µM 90% | [6]; at 33.0 µM 96% | [6]; at 100.0 µM 97% | [7]; [17] 97% | [7]; at 50.0 µM 96.8% | [8]; at 33.0 µM 93% | [8]; at 100.0 µM 94% | [9]; [17] 95% | [9]; at 50.0 µM 95.9% | [10]; at 11.0 µM 79% | [10]; at 33.0 µM 95% | [10]; [17] 97% | [10]; at 50.0 µM 98.2% | [10]; at 100.0 µM 93% | [11]; at 11.0 µM 84% | [11]; at 33.0 µM 95% | [11]; at 100.0 µM 97% | [12]; at 11.0 µM 71% | [12]; at 33.0 µM 92% | [12]; at 100.0 µM 96% | [13]; at 11.0 µM 92% | [13]; at 33.0 µM 96% | [13]; at 100.0 µM 96% | [14]; [17] 98% | [14]; at 50.0 µM 98.3% | [15]; at 11.0 µM 93% | [15]; at 33.0 µM 96% | [15]; at 100.0 µM 95%
inactive: [1]; at 1.2 µM -2% | [1]; at 3.7 µM -1% | [1]; at 11.0 µM 69% | [2]; at 1.2 µM 8% | [2]; at 3.7 µM 36% | [2]; at 11.0 µM 57% | [3]; at 1.2 µM -2% | [3]; at 3.7 µM 2% | [3]; at 11.0 µM 64% | [4]; at 1.2 µM -2% | [4]; at 3.7 µM 11% | [4]; [16] 57% | [5]; at 1.2 µM -3% | [5]; at 3.7 µM -1% | [5]; [16] 15% | [5]; at 11.0 µM 68% | [6]; at 1.2 µM -1% | [6]; at 3.7 µM 3% | [7]; [16] 17% | [8]; at 1.2 µM -3% | [8]; at 3.7 µM 5% | [8]; at 11.0 µM 41% | [9]; [16] -24% | [10]; at 1.2 µM -4% | [10]; at 3.7 µM -3% | [10]; [16] 19% | [11]; at 1.2 µM -3% | [11]; at 3.7 µM 5% | [12]; at 1.2 µM 1% | [12]; at 3.7 µM 2% | [13]; at 1.2 µM 0% | [13]; at 3.7 µM 21% | [14]; [16] 24% | [15]; at 1.2 µM -10% | [15]; at 3.7 µM 11%

O=C1OC(/C=C/c2ccccc2)Sc2ccccc21 (stereo unspecified)
active: [10]; at 50.0 µM 89.3%
inactive: [1]; at 1.2 µM -3% | [1]; at 3.7 µM 0% | [1]; at 11.0 µM 1% | [1]; at 33.0 µM 2% | [1]; at 100.0 µM 8% | [2]; at 1.2 µM 5% | [2]; at 3.7 µM 5% | [2]; at 11.0 µM 13% | [2]; at 33.0 µM 18% | [2]; at 100.0 µM 23% | [3]; at 1.2 µM -1% | [3]; at 3.7 µM 2% | [3]; at 11.0 µM 4% | [3]; at 33.0 µM 10% | [3]; at 100.0 µM 44% | [4]; at 1.2 µM 3% | [4]; at 3.7 µM 4% | [4]; [16] -16% | [4]; at 11.0 µM 10% | [4]; at 33.0 µM 14% | [4]; [17] 1% | [4]; at 50.0 µM -0.5% | [4]; at 100.0 µM 27% | [5]; at 1.2 µM -3% | [5]; at 3.7 µM -3% | [5]; [16] 10% | [5]; at 11.0 µM 0% | [5]; at 33.0 µM 10% | [5]; [17] 8% | [5]; at 50.0 µM 29.8% | [5]; at 100.0 µM 24% | [6]; at 1.2 µM 1% | [6]; at 3.7 µM 0% | [6]; at 11.0 µM 4% | [6]; at 33.0 µM 12% | [6]; at 100.0 µM 23% | [7]; [16] 3% | [7]; [17] 7% | [7]; at 50.0 µM 30.9% | [8]; at 1.2 µM 0% | [8]; at 3.7 µM 2% | [8]; at 11.0 µM -1% | [8]; at 33.0 µM 3% | [8]; at 100.0 µM 17% | [9]; [16] -34% | [9]; [17] -47% | [9]; at 50.0 µM -26.9% | [10]; at 1.2 µM 5% | [10]; at 3.7 µM 11% | [10]; [16] 7% | [10]; at 11.0 µM 33% | [10]; at 33.0 µM 46% | [10]; [17] 50% | [10]; at 100.0 µM 62% | [11]; at 1.2 µM -2% | [11]; at 3.7 µM -8% | [11]; at 11.0 µM -2% | [11]; at 33.0 µM 1% | [11]; at 100.0 µM 10% | [12]; at 1.2 µM 1% | [12]; at 3.7 µM 3% | [12]; at 11.0 µM 7% | [12]; at 33.0 µM 12% | [12]; at 100.0 µM 26% | [13]; at 1.2 µM 0% | [13]; at 3.7 µM 2% | [13]; at 11.0 µM 6% | [13]; at 33.0 µM 12% | [13]; at 100.0 µM 25% | [14]; [16] 11% | [14]; [17] 27% | [14]; at 50.0 µM 32.9% | [15]; at 1.2 µM 1% | [15]; at 3.7 µM 4% | [15]; at 11.0 µM 7% | [15]; at 33.0 µM 19% | [15]; at 100.0 µM 43%
